For 36 compounds, outcome and activity change, negative = cytotoxicity results are on record in PubChem BioAssay (Tox21).

Inconclusive results are not listed. Unmarked numbers belong to inactive results. Activity calls are given as the source filed them. The call rests on the fitted dose curve; in most records, active means well fitted cell-killing curve with a large enough effect in the repeat runs; inconclusive means weak or mixed curves; inactive means no such curve, though single readings can be large or run the other way.
On the % scale 0 is the no-effect control and ±100 the full control effect.

The assay in a line: qHTS assay to identify small molecule agonists of the peroxisome proliferator-activated receptor delta (PPARd) signaling pathway - cell viability counter screen (AID 743211). Further: nearly all actives have a fitted effect of over 55% in size. The settings on record: PPARd-bla HEK293H viability, CellTiter-Glo luminescence, 17 h; series mostly up to 62.6 µM. The gist of the method: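 Read-out: CellTiter-Glo luminescence, 30 min RT, measured in the same wells as the beta-lactamase reporter. Cells: GeneBLAzer PPAR delta UAS-bla HEK293H, 3000 cells/well, compound exposure 17 h at 37C.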
In general terms: qHTS replaces the single test concentration by a dilution series.
On to `C=C[C@@H](C)CCC=C(C)C`, for which the compound was classed as inactive.
Still for that read-out and setting: with `CCC(=O)c1ccc(O)cc1` the entry was “inactive”; with `CN[C@@H]1[C@@H](O)[C@@H](O[C@@H]2[C@H](O)[C@H](O[C@H]3OC(CN)=CC[C@H]3N)[C@@H](N)C[C@H]2N)OCC1(C)O` (stereo partly specified), “inactive”.
`CCc1nccnc1C`: the compound was called inactive.
For the compound `CCCCOC(=O)C(=O)OCCCC`, the outcome was inactive.
On to `Cc1cc(O)c2c(c1)C(=O)c1cccc(O)c1C2=O`, for which the call was inactive.
On the same count and under the same terms, as for `O=CN1CCOCC1`, the entry is “inactive”; as for `OCCCCCCCl`, “inactive”.
The same measure, in the same setting: as for `C[C@H](CCC(=O)NCC(=O)O)[C@H]1CC[C@H]2[C@@H]3[C@H](O)C[C@@H]4C[C@H](O)CC[C@]4(C)[C@H]3C[C@H](O)[C@]12C`, the entry is “inactive”; as for `O=C1NC2NC(=O)NC2N1` (stereo unspecified), “inactive”; as for `CCOC(=O)CCc1ccccc1`, “inactive”.
Still for that read-out and setting: with `Cc1ccccc1OCC1CO1` (stereo unspecified) the entry was “inactive”.
Turning to `O=c1[nH]c(=O)c2[nH]c(=O)[nH]c2[nH]1`, the activity change, negative = cytotoxicity is 7.12% [at 13.2 µM].
As to `Cc1cccc(Nc2ccncc2S(=O)(=O)NC(=O)NC(C)C)c1`, the call was inactive.
For the compound `CC1=CC[C@H](CC=O)C1(C)C`, the result was inactive.
As for `OC(CCN1CCCCC1)(c1ccccc1)c1ccccc1`, the call was inactive.
Consider `NS(=O)(=O)c1cc2c(cc1Cl)NC(CC1CCCC1)NS2(=O)=O` (stereo unspecified), for which the compound was classed as inactive.
Same read-out and setting: with `COc1cccc2sc(N)nc12` the entry was “inactive”; with `CN(C)CCCNCCC#N`, “inactive”; with `CCC(O)C(C)(C)C` (stereo unspecified), “inactive”.
On the same count and under the same terms, with `C=CCOC(=O)c1ccc(C(=O)OCC=C)c(C(=O)OCC=C)c1` the entry was “inactive”.
With `C=C(C)[C@@H]1CC[C@@H](C)C[C@@H]1O`, the compound was classed as inactive.
As to `Nc1ccc(/C=C/c2ccc(N)cc2S(=O)(=O)O)c(S(=O)(=O)O)c1`, the activity change, negative = cytotoxicity was 4.06% [at 0.55 µM].
As for `CC(Cl)COP(=O)(OCC(C)Cl)OCC(C)Cl` (stereo unspecified), the call was inactive.
Regarding `CCNC(=O)NCCCOc1cccc(CN2CCCCC2)c1`, the result was inactive.
Regarding `Cc1ncc([N+](=O)[O-])n1CC(O)CCl` (stereo unspecified), the result was inactive.
For the compound `COCCOCCOCCOC`, the outcome was inactive.
As for `CCCCC/C=C/CC(=O)OC`, the call was inactive.
As to `O=C(c1ccc2c(c1)C(=O)OC2=O)c1ccc2c(c1)C(=O)OC2=O`, the compound was called inactive.
In the case of `NC(=O)NC(=O)Cc1ccccc1`, the call was inactive.
Turning to `CCOC(=O)CC(CC(=O)OCC)(OC(C)=O)C(=O)OCC`, the outcome was inactive.
Still for that read-out and setting: with `CCC1COC(=O)O1` (stereo unspecified) the entry was “inactive”; with `COCC(=O)Nc1c(I)c(C(=O)NCC(O)CO)c(I)c(C(=O)N(C)CC(O)CO)c1I` (stereo unspecified), “inactive”; with `CCS(=O)(=O)CCn1c([N+](=O)[O-])cnc1C`, “inactive”.
As for `NC(=O)NNC(N)=O`, the outcome was inactive.
On the same count and under the same terms, as for `Cc1ccccc1C`, the entry is “inactive”.
